# Measurements published in ChEMBL document CHEMBL3988442, “University of Dundee, Small-Polar-MMV Screening Library” (2021).
# Out of some 69,000 compounds screened, about 1,000 (1.4%) showed an effect of 50% or more. What follows is part of a selection rich in strong results, with near analogues and random picks from the rest.
# System: Leishmania donovani
# Experiment: Leishmania intramacrophage assay
# Format: functional, organism-based
# Design: scale not given: in the data most compounds retested in dose-response had high values
smiles,measurement,setting,value
Cc1cc(C)n(Cc2ccc(-c3noc(C(=O)NC[C@@H](C)O)n3)cc2)n1,Percent Effect,"30.3 µM, […]",18.71%
O=C(O)C(F)(F)F.O=C(O)C(F)(F)F.c1cnc(N2CCC3(CCN(Cc4ccncc4)CC3)CC2)nc1,Percent Effect,"30 µM, 30.03 µM",38.21%
Cc1nccn1CC1CCCN(S(=O)(=O)c2cnn(C)c2)C1 (configuration not stated),Percent Effect,"30.3 µM, […]",12.01%
O=C(N1CCOCC1)N1CCOC[C@H](Oc2ccc(C(F)(F)F)cc2)C1,Percent Effect,"30.3 µM, […]",-1.363%
COc1cc(CN2CC[C@@H](N3CCCCCC3)[C@H](O)C2)cc(Cl)c1OC,Percent Effect,"30.3 µM, […]",50.85%
COc1cc(Cl)c(CN2CCC(C(N)=O)C2)cc1Cl (configuration not stated),Percent Effect,"30.3 µM, […]",31.88%
COc1cc(Cl)cc(CN2CCCC(N3CCCC3)C2)c1OC (configuration not stated),Percent Effect,"30.3 µM, […]",12.54%
COCCC(=O)N1CCC2(CCN(Cc3ccc(OC)c(F)c3)C2)C1 (configuration not stated),Percent Effect,"30.3 µM, […]",-20.78%
CC(=O)NCc1ccc(C(=O)N2CCCc3c(F)ccc(C)c32)cc1,Percent Effect,"30.3 µM, […]",35.68%
COc1cccc2c1OCC(Cc1cc(C(N)=O)ccn1)C2 (configuration not stated),Percent Effect,"30.3 µM, […]",69.64%
COc1cccc2c1OCC(Cc1cc(C(=O)N3CCCC3)ccn1)C2 (configuration not stated),Percent Effect,"30.3 µM, […]",20.15%
CNC(=O)c1ccnc(CC2COc3c(cccc3OC)C2)c1 (configuration not stated),Percent Effect,"30.3 µM, […]",-40.6%
CCOc1ncccc1CNC(=O)Nc1ccccc1,Percent Effect,30 µM,-12.58%
COc1nn(C)cc1-c1nnc(SCc2cccnc2)n1C,Percent Effect,"30.3 µM, […]",-1.752%
CC(C)=CCC1(C(=O)O)CCCN(CCC(=O)NC2CC2)C1 (configuration not stated),Percent Effect,"30.3 µM, […]",0.5122%
CCN(CC)C(=O)c1nc2c(s1)CCN(Cc1cccc(OC)c1)CC2.O=C(O)C(F)(F)F,Percent Effect,"30.3 µM, […]",-7.279%
COc1ccccc1OCCN(C)c1cc(C)nc(N)n1,Percent Effect,"30.3 µM, […]",6.974%
Cc1cc(N(C)CCOc2ccccc2F)nc(N)n1,Percent Effect,"30.3 µM, […]",60.08%
COc1ccc(OCCN(C)c2cc(C)nc(N)n2)cc1,Percent Effect,"30.3 µM, […]",6.601%
Cc1nc(C2CCCN2CC(=O)Nc2cc(C(C)(C)C)nn2C)no1 (configuration not stated),Percent Effect,30 µM,12.3%
CC(C)n1cnnc1CN(C)CC1CCCNC1 (configuration not stated),Percent Effect,"30.3 µM, […]",32.72%
Cl.N#Cc1ccc(NC(=O)C2CSCN2)cc1 (configuration not stated),Percent Effect,"30.3 µM, […]",0.03454%
CS(=O)(=O)NCCC1CN(Cc2ccccc2F)CCO1 (configuration not stated),Percent Effect,"30.3 µM, […]",18.65%
OC1(Cn2ccnc2)CCN(C[C@]2(O)CCCN3CCCC[C@@H]32)CC1,Percent Effect,"30.3 µM, […]",-28.91%
CC(C(=O)Nc1cccc(Cl)c1SC(F)F)S(C)(=O)=O (configuration not stated),Percent Effect,"30.3 µM, […]",58.19%
O=C(NCCO)Nc1cccc(Cl)c1SC(F)F,Percent Effect,"30 µM, 30.03 µM",-27.47%
CC(=O)NCCNC(=O)Nc1cccc(Cl)c1SC(F)F,Percent Effect,"30.3 µM, […]",17.25%
O=C(c1ccoc1)N1CCCCC1c1nc[nH]n1 (configuration not stated),Percent Effect,"30.3 µM, […]",24.92%
CC(C)CN1C[C@H]2N(c3ncccn3)CCC[C@@]2(C(=O)NCC2CC2)C1,Percent Effect,"30.3 µM, […]",11.67%
O=C(NCC(=O)N1CCCCC1)c1ccoc1,Percent Effect,"30 µM, 30.03 µM",-16.27%
Cc1nc(C2CCCNC2)cc(N(C)CCc2ccccc2)n1 (configuration not stated),Percent Effect,"30.3 µM, […]",66.58%
Cc1cc(NCc2ccc(S(N)(=O)=O)cc2)nc(C)n1,Percent Effect,"30.3 µM, […]",22.51%
C/N=C1\c2cc3cc(OC)ccc3n2CCN1Cc1ccccc1.O=C(O)C(F)(F)F,Percent Effect,"30.3 µM, […]",57.81%
CNC(=O)c1cc2c(nc1NCC1CC1)CCNCC2,Percent Effect,"30.3 µM, […]",-29.9%
Cc1ncnc(NCC(C)N(C)c2ccccc2)c1C (configuration not stated),Percent Effect,"30.3 µM, […]",57.28%
Cc1nc(C)n(CCNC2CCN(c3ncnc4c(C)csc34)CC2)n1,Percent Effect,"30.3 µM, […]",-18.48%
N#CC1(C(=O)N2CCOC(c3ccc(F)cc3)C2)CCCCC1 (configuration not stated),Percent Effect,"30.3 µM, […]",33.91%
CC(C)Oc1ncccc1CNC(=O)NC(C)c1cccs1 (configuration not stated),Percent Effect,"30.3 µM, […]",19.58%
O=C(O)C(F)(F)F.O=C(O)C(F)(F)F.O=C(O)CN1CCCC2(CCN2Cc2cccc(F)c2)C1 (configuration not stated),Percent Effect,"30.3 µM, […]",-0.8696%
Cc1cccc(-n2cc(CNc3ncnc4c3CCNCC4)cn2)c1,Percent Effect,"30.3 µM, […]",61.6%
CCc1c(C)sc2c1c(N)nc(=O)n2CCN(C)C,Percent Effect,"30.3 µM, […]",-18.16%
COc1cccc(C(O)CN2CCN(C(=O)CCC(C)C)CC2)c1 (configuration not stated),Percent Effect,"30.3 µM, […]",-26.89%
CNS(=O)(=O)c1ccc(CNC(=O)N(C)CC(O)COC)cc1 (configuration not stated),Percent Effect,"30.3 µM, […]",11.97%
O=C(Cn1ccc2ccc(Br)cc21)NC[C@@H]1CCCN2CCCC[C@H]12,Percent Effect,"30 µM, 30.03 µM",-30.69%
CS(=O)(=O)N1C[C@H]2N(c3ncccn3)CCC[C@@]2(C(=O)NCC2CC2)C1,Percent Effect,"30.3 µM, […]",51.67%
N#Cc1cnc2cc(F)cc(F)c2c1NC1CCN(CC(N)=O)CC1,Percent Effect,"30.3 µM, […]",21.49%
Cc1noc(C)c1CN(C)C(=O)Cn1c(=O)n(C)c2ccccc21,Percent Effect,"30.3 µM, […]",12.61%
